Assay results from the supplement of paper PMC10849652.
About 7,900 targets were measured; listed, in parts, are those with a hit and a random draw of the rest. About 0.6% of all pairs of compound and target were hits.

Legend:
Assay in all cases: log2 fold change, soluble protein after heating vs DMSO (PISA); higher = thermal stabilisation; K562 cells, 10 uM, 30 min; active = over 0.2 and 3.5 SD of the protein, either way, in both replicates (recomputed)
[1] = compound: NC(=O)Nc1cc(-c2cccc(F)c2)sc1C(=O)N[C@H]1CCCNC1
Method in brief: (§1)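 Values are thermal stability changes relative to control samples and are taken from duplicates. They are stated as log2 fold changes. Before quantification by TMTpro 16plex LC-MS/MS with equalised channel sums, K562 cells at 2×10^6 cells/mL were treated with 10 μM compound for 30 min, heated in aliquots for 3 min across 48°C-58°C, pooled, extracted in PBS with 0.5% NP-40 at 4°C, and centrifuged at 21,000xg for 90 min to give the soluble supernatant.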

[2] = compound: NC(=O)c1cnc(N[C@@H]2CCCC[C@@H]2N)nc1Nc1cccc(-n2nccn2)c1
Method in brief: as §1

[3] = compound: NC1(c2ccc(-c3nc4ccn5c(=O)[nH]nc5c4cc3-c3ccccc3)cc2)CCC1
Method in brief: as §1

[4] = compound: NCC(=O)Nc1ccc(-n2nc(C(F)(F)F)cc2-c2ccc3c(ccc4ccccc43)c2)cc1
Method in brief: as §1

entinostat = compound: Nc1ccccc1NC(=O)c1ccc(CNC(=O)OCc2cccnc2)cc1 [entinostat]
Method in brief: as §1

vorinostat = compound: O=C(CCCCCCC(=O)Nc1ccccc1)NO [vorinostat]
Method in brief: as §1

citarinostat = compound: O=C(CCCCCCNC(=O)c1cnc(N(c2ccccc2)c2ccccc2Cl)nc1)NO [citarinostat]
Method in brief: as §1

silmitasertib = compound: O=C(O)c1ccc2c(c1)nc(Nc1cccc(Cl)c1)c1ccncc12 [silmitasertib]
Method in brief: as §1

[5] = compound: O=C1NC(=O)C(c2cnc3ccccn23)=C1c1cn2c3c(cc(F)cc13)CN(C(=O)N1CCCCC1)CC2
Method in brief: as §1

[6] = compound: c1cc(OCCN2CCCCC2)cc(-c2n[nH]c3ccc(-c4nnc[nH]4)cc23)c1
Method in brief: as §1

Measured: log2 fold change

FAM114A2 (UniProt Q9NRY5)
UniProt Q9NRY5, sequence (Q9NRY5 whole entry, looked up): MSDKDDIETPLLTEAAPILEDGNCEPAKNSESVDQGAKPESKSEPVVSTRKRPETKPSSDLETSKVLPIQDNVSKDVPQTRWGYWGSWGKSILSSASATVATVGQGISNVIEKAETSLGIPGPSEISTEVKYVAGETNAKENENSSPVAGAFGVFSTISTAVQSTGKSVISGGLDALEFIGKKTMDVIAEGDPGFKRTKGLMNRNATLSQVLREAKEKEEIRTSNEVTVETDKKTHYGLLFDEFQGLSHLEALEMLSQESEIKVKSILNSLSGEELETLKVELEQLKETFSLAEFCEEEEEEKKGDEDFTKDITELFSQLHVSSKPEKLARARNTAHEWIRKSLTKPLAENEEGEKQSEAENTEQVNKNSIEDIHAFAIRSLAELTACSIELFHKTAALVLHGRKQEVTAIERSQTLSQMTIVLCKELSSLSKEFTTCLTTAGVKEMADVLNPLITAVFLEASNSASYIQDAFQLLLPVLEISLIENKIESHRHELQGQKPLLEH
inactive: [1] 0.023 | [2] -0.089 | [3] -0.151 | [4] -0.062 | entinostat 0.051 | vorinostat 0.034 | citarinostat 0.05 | silmitasertib 0.02 | [5] -0.016 | [6] -0.013

DCUN1D1 (UniProt Q96GG9)
inactive: [1] -0.024 | [2] -0.048 | [3] -0.102 | [4] -0.01 | entinostat 0.016 | vorinostat 0.002 | citarinostat 0.054 | silmitasertib 0.002 | [5] -0.098 | [6] -0.02

EPHX2 (UniProt P34913)
UniProt P34913, sequence (P34913 whole entry, looked up): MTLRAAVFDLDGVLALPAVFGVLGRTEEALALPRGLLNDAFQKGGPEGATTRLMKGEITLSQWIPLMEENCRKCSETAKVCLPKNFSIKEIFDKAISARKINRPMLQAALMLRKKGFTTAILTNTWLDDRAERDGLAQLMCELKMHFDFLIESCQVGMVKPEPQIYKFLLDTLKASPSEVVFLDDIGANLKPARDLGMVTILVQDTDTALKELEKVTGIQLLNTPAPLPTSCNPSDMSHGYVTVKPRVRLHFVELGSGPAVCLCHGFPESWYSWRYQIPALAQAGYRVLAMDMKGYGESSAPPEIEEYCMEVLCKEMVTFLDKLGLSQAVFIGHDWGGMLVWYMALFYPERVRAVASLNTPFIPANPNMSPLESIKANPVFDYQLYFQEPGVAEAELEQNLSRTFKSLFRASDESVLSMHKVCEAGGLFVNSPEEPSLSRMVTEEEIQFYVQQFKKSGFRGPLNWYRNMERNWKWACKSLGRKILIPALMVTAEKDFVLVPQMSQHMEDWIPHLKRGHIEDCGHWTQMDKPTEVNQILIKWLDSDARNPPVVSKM
inactive: [1] -0.148 | [2] -0.05 | [3] -0.016 | [4] -0.015 | entinostat 0.045 | vorinostat 0.113 | citarinostat 0.025 | silmitasertib 0.003 | [5] -0.025 | [6] -0.037

DCTN1 isoform 4 (UniProt Q14203)
inactive: [1] 0.002 | [2] -0.052 | [3] -0.033 | [4] 0.019 | entinostat 0.049 | vorinostat 0.029 | citarinostat 0.007 | silmitasertib 0.046 | [5] 0.081 | [6] -0.089

DIAPH1 (UniProt O60610)
inactive: [1] -0.156 | [2] -0.085 | [3] -0.067 | [4] -0.064 | entinostat 0.024 | vorinostat 0.066 | citarinostat 0.056 | silmitasertib 0.115 | [5] 0.178 | [6] -0.046

DHPS (UniProt P49366)
UniProt P49366, sequence (P49366 whole entry, looked up): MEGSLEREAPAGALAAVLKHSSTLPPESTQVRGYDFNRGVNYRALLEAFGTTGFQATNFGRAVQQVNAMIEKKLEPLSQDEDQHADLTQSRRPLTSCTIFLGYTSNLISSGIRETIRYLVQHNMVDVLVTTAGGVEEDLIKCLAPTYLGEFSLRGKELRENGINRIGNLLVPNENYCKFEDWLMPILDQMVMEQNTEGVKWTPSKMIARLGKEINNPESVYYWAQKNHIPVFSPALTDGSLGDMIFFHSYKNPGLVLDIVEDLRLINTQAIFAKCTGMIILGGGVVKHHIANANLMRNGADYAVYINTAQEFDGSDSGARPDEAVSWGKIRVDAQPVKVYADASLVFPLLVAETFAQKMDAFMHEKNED
inactive: [1] 0.01 | [2] 0.051 | [3] 0.014 | [4] 0.053 | entinostat -0.045 | vorinostat 0.04 | citarinostat 0.022 | silmitasertib -0.013 | [5] 0.08 | [6] -0.026

CTSC (UniProt P53634)
inactive: [1] 0.019 | [2] -0.015 | [3] -0.11 | [4] 0.086 | entinostat -0.053 | vorinostat -0.016 | citarinostat 0.015 | silmitasertib -0.053 | [5] -0.057 | [6] 0.063

ERLIN1 (UniProt O75477)
inactive: [1] 0.083 | [2] -0.068 | [3] -0.066 | [4] -0.043 | entinostat 0.111 | vorinostat 0.074 | citarinostat -0.01 | silmitasertib -0.009 | [5] 0.084 | [6] -0.045

CTNNB1 (UniProt P35222)
inactive: [1] -0.14 | [2] -0.06 | [3] -0.18 | [4] -0.2 | entinostat -0.078 | vorinostat -0.001 | citarinostat 0.093 | silmitasertib 0.03 | [6] -0.107
active: [5] 1.3

DCAF10 (UniProt Q5QP82)
inactive: [1] -0.018 | [2] -0.02 | [3] 0.026 | [4] 0.033 | entinostat -0.021 | vorinostat -0.015 | citarinostat 0.08 | silmitasertib 0.122 | [5] -0.028
active: [6] 0.357

DDOST (UniProt P39656)
UniProt P39656, sequence (P39656 whole entry, looked up): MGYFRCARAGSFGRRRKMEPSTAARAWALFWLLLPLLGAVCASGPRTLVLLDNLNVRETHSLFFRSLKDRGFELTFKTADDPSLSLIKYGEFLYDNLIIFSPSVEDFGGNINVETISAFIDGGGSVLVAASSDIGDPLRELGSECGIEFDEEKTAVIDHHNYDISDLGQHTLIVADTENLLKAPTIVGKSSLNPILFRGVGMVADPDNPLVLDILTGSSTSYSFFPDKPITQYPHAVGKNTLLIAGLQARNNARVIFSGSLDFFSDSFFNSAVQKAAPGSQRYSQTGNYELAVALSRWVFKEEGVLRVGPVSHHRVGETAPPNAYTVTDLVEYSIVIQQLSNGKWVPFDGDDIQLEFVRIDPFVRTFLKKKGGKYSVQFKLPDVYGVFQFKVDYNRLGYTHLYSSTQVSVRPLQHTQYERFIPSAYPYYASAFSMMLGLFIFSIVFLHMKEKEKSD
inactive: [1] 0.003 | [2] -0.013 | [3] -0.057 | [4] 0.014 | entinostat 0.007 | vorinostat -0.036 | citarinostat 0.017 | silmitasertib 0.05 | [5] -0.017 | [6] -0.116

EEF1D isoform 2 (UniProt P29692)
inactive: [1] -0.02 | [2] -0.06 | [3] -0.034 | [4] -0.105 | entinostat 0.018 | vorinostat -0.02 | citarinostat 0.017 | silmitasertib 0.108 | [5] -0.001 | [6] -0.067

F5 (UniProt P12259)
inactive: [1] -0.095 | [2] -0.08 | [3] 0.048 | [4] -0.024 | entinostat -0.045 | vorinostat -0.016 | citarinostat -0.019 | silmitasertib 0.127 | [5] 0.084 | [6] 0.002

DBR1 (UniProt Q9UK59)
UniProt Q9UK59, sequence (Q9UK59 whole entry, looked up): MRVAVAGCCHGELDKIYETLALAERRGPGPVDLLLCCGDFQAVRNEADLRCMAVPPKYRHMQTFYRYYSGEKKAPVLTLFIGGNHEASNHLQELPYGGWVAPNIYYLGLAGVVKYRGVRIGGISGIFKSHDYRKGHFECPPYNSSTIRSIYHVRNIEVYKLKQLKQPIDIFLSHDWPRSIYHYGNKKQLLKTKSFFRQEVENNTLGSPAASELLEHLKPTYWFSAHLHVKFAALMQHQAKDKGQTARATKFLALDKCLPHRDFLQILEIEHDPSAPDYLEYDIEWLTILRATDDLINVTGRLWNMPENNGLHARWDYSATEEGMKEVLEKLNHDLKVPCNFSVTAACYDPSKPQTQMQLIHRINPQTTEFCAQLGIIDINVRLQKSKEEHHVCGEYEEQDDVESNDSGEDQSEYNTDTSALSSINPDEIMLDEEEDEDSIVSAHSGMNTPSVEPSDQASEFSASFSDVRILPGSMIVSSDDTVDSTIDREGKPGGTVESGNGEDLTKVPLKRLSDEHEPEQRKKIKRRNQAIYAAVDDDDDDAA
active: vorinostat -0.215
inactive: [1] 0.002 | [2] -0.017 | [3] -0.002 | [4] 0.052 | entinostat -0.023 | citarinostat 0.014 | silmitasertib -0.012 | [5] -0.004 | [6] -0.072

CTSL (UniProt P07711)
inactive: [1] 0.082 | [2] -0.045 | [3] -0.123 | [4] 0.039 | entinostat -0.074 | vorinostat -0.053 | citarinostat -0.018 | silmitasertib 0.027 | [5] -0.079 | [6] -0.011

DYNC1I2 isoform 5 (UniProt Q13409)
inactive: [1] -0.021 | [2] -0.016 | [3] -0.023 | [4] 0.059 | entinostat -0.018 | vorinostat -0.044 | citarinostat 0.015 | silmitasertib 0.004 | [5] -0.012 | [6] 0.004

DHRS7B (UniProt Q6IAN0)
inactive: [1] -0.099 | [2] 0.083 | [3] -0.012 | [4] 0.117 | entinostat -0.014 | vorinostat 0.16 | citarinostat 0.01 | silmitasertib -0.05 | [5] -0.113 | [6] 0.077

DTWD2 (UniProt Q8NBA8)
UniProt Q8NBA8, sequence (Q8NBA8 whole entry, looked up): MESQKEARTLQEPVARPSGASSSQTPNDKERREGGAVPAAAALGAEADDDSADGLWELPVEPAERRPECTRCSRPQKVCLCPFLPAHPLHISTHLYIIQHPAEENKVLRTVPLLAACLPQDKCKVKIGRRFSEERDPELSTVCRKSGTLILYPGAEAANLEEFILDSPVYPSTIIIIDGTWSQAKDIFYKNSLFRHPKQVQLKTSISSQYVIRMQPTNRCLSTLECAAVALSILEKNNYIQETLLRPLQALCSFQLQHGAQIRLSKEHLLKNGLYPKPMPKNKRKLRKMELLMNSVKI
inactive: [1] 0.284 | [2] -0.03 | [3] -0.058 | [4] 0.068 | entinostat -0.079 | vorinostat 0 | citarinostat 0.152 | silmitasertib 0.089 | [5] 0.26 | [6] -0.123

DHRS3 (UniProt O75911)
inactive: [1] -0.032 | [2] -0.047 | [3] -0.081 | [4] -0.06 | entinostat 0.05 | vorinostat -0.084 | citarinostat 0.024 | silmitasertib 0.009 | [5] 0.046 | [6] -0.06

CTSH (UniProt P09668)
inactive: [1] 0.012 | [2] 0.029 | [3] 0.032 | [4] 0.04 | entinostat -0.002 | vorinostat -0.01 | citarinostat -0.02 | silmitasertib 0.005 | [5] 0.022 | [6] 0.197

EXTL2 (UniProt Q9UBQ6)
UniProt Q9UBQ6, sequence (Q9UBQ6 whole entry, looked up): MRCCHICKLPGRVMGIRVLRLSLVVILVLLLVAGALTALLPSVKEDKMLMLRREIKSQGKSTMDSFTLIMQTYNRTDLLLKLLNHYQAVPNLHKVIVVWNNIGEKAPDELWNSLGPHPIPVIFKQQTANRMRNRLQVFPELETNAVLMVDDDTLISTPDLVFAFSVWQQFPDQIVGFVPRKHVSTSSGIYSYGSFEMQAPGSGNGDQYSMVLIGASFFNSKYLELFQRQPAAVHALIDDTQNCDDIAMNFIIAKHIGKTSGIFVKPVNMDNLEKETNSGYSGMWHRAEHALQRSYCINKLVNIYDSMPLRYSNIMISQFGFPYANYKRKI
inactive: [1] -0.051 | [2] -0.033 | [3] -0.018 | [4] 0.039 | entinostat -0.01 | vorinostat 0.019 | citarinostat -0.044 | silmitasertib -0.011 | [5] 0.003 | [6] -0.223

FAM118A (UniProt Q9NWS6)
inactive: [1] 0.052 | [2] -0.129 | [3] -0.351 | [4] 0.015 | entinostat 0.149 | vorinostat 0.054 | citarinostat -0.289 | silmitasertib 0.166 | [5] -0.088 | [6] 0.322

ELOVL1 (UniProt Q9BW60)
inactive: [1] 0.017 | [2] -0.191 | [3] -0.087 | [4] -0.055 | entinostat 0.05 | vorinostat 0.321 | citarinostat -0.006 | silmitasertib -0.046 | [5] 0.002 | [6] 0.035

ERCC6 (UniProt Q03468)
inactive: [1] -0.288 | [2] -0.022 | [3] -0.062 | [4] 0.034 | entinostat -0.191 | vorinostat -0.003 | citarinostat -0.213 | silmitasertib 0.079 | [5] 0.013 | [6] -0.236

EEA1 (UniProt Q15075)
UniProt Q15075, sequence (Q15075 whole entry, looked up): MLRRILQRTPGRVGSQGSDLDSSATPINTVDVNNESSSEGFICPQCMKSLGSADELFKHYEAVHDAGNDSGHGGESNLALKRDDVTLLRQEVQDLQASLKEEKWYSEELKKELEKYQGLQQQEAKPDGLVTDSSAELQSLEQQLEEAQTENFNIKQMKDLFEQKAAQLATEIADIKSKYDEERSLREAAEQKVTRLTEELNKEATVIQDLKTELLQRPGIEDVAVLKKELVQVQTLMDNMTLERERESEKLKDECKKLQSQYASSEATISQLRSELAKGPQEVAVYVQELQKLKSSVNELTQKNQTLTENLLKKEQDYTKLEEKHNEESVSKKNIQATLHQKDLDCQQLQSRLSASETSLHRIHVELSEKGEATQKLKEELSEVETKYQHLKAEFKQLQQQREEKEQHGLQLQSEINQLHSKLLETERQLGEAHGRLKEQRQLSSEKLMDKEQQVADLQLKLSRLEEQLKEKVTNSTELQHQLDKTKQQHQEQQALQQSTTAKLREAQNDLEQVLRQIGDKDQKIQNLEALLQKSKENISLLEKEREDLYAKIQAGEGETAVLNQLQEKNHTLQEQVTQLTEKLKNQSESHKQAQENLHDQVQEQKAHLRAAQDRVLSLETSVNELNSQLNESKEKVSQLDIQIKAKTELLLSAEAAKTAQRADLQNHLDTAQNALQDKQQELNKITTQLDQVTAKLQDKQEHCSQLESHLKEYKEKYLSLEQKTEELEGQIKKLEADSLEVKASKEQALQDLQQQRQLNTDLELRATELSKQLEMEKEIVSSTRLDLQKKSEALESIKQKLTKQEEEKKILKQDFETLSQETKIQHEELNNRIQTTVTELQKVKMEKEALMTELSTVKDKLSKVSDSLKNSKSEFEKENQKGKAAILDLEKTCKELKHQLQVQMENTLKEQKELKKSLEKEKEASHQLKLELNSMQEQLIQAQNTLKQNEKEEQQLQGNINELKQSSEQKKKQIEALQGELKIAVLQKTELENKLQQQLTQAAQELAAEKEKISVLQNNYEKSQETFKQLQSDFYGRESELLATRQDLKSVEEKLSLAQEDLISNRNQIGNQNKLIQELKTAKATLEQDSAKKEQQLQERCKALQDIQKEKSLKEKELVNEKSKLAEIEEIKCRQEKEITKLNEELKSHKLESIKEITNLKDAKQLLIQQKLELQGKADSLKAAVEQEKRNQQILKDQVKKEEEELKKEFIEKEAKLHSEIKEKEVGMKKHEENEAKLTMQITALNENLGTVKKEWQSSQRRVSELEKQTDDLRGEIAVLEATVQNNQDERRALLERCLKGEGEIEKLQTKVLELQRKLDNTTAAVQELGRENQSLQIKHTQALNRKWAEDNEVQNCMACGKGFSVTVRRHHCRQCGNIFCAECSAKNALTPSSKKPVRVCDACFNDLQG
inactive: [1] 0.013 | [2] -0.014 | [3] 0.006 | [4] -0.014 | entinostat -0.023 | vorinostat 0.004 | citarinostat -0.001 | silmitasertib 0.015 | [5] 0.006 | [6] -0.043

FAM50A (UniProt Q14320)
inactive: [1] 0.003 | [2] -0.008 | [3] -0.087 | [4] -0.082 | entinostat 0.045 | vorinostat 0.011 | citarinostat 0.095 | silmitasertib 0.071 | [5] -0.001 | [6] -0.019

FAM3A (UniProt P98173)
active: [3] -0.21
inactive: [1] 0.022 | [2] -0.028 | [4] 0.006 | entinostat -0.097 | vorinostat -0.01 | citarinostat 0 | silmitasertib -0.015 | [5] 0.034 | [6] -0.028

DCAF13 (UniProt Q9NV06)
UniProt Q9NV06, sequence (Q9NV06 whole entry, looked up): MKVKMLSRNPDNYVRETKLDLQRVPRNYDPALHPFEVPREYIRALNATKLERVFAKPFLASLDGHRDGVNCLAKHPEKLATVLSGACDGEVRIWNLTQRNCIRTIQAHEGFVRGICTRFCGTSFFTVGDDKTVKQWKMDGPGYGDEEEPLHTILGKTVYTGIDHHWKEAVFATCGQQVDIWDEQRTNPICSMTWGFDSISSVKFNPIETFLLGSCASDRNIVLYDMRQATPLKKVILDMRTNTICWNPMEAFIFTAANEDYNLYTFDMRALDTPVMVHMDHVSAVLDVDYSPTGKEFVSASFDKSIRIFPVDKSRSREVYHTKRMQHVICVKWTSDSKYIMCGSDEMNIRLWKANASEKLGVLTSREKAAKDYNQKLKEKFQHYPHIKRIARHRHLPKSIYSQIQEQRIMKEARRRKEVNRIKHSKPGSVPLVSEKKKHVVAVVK
inactive: [1] -0.004 | [2] 0.049 | [3] 0.196 | [4] 0.077 | entinostat -0.058 | vorinostat 0.004 | citarinostat -0.044 | silmitasertib 0.108 | [5] 0.054 | [6] -0.077

EEF1G isoform 2 (UniProt P26641)
inactive: [1] -0.005 | [2] -0.039 | [3] -0.1 | [4] 0.011 | entinostat 0.036 | vorinostat 0.059 | citarinostat 0.035 | silmitasertib 0.014 | [5] 0.003 | [6] -0.046
